Source: PubChem BioAssay AID1159580 (chemical genetic matrix, 2015)
The whole screen tested about 5,500 compounds, of which about 2,000 (36%) were called active. About 18% were inconclusive and are not listed. Rule as the data show it: active = normalized growth mostly below about 0.91 (no sharp cut-off); inconclusive = no clear call, values can overlap the other calls; inactive = mostly above about 0.92. This is one part of the list.

Test: chemical genetic growth profiling, strain panel (AID 1159580);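 also: tested at 20 µM; growth read once vehicle control cultures reached saturation at 30 °C; 1 = growth at the plate median or of vehicle wells; lower values mean less growth of the strain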
Settings: S. cerevisiae deletion strains, growth OD

Measured: normalized growth

CCOc1ccc(NC(=O)CC(C)O)cc1 (stereo not drawn)
inactive: locus YHR030C, strain SLT2, active compounds read low 1.02 | locus YHR079C, strain IRE1, active compounds read low 1.02 | locus YJL095W, strain BCK1, active compounds read low 1.02 | locus YJR066W, strain TOR1, active compounds read low 0.94 | locus YLR113W, strain HOG1, active compounds read low 1.06 | locus YNL183C, strain NPR1, active compounds read low 0.939 | locus YOR231W, strain MKK1, active compounds read low 1.01 | locus YPL256C, strain CLN2, active compounds read low 1.01
